Assay results published in PubChem BioAssay (EPA / NIEHS).
Results filed as inconclusive are left out. Calls of active or inactive are those of the source. Rule for the calls: active = hit-call score of the fitted dose curve at least 0.9, where 1 is the maximum; inconclusive = response in the unintended direction; inactive = score below 0.9.

What follows are compounds tested against Glycogen synthase kinase-3 beta (Homo sapiens) (UniProt P49841) (assay: NVS_ENZ_hGSK3b: NovaScreen (NVS) Enzymatic Assay for human Glycogen Synthase Kinase-3 beta (GSK3b) (AID 2283165)).
Sequence of Glycogen synthase kinase-3 beta (Homo sapiens) (P49841 whole entry, looked up): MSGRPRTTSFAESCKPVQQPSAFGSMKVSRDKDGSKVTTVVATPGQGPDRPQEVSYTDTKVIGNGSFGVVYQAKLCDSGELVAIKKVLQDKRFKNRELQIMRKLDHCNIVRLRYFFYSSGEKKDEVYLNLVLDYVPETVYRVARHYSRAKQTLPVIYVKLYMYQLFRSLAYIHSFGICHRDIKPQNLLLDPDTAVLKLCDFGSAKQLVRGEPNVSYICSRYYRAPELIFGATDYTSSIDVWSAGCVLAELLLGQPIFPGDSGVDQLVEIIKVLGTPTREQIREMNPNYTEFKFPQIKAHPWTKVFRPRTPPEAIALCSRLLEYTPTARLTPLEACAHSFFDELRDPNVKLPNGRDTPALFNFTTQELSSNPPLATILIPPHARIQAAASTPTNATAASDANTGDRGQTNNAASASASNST
Protocol: NVS_ENZ_hGSK3b is a biochemical, single-readout assay that uses extracted gene-proteins in a cell-free assay. Measurements were taken 1 hour after chemical dosing in a 384-well plate.NVS_ENZ_hGSK3b is one of one assay component(s) measured or calculated from the NVS_ENZ_hGSK3b assay. It is designed to make measurements of enzyme activity, a form of enzyme reporter, as detected with fluorescence intensity signals by Fluorescence and electrophoretic mobility shift technology.Data from the assay component NVS_ENZ_hGSK3b was analyzed into 1 assay endpoint. This assay endpoint, NVS_ENZ_hGSK3b, was analyzed in the positive analysis fitting direction relative to DMSO as the negative control and baseline of activity. Using a type of enzyme reporter, loss-of-signal activity can be used to understand changes in the enzymatic activity as they relate to the gene GSK3B. Furthermore, this assay endpoint can be referred to as a primary readout, because this assay has produced multiple assay endpoints where this one serves a enzymatic activity function. To generalize the intended target to other relatable targets, this assay endpoint is annotated to the kinase intended target family, where the subfamily is serine/threonine kinase.
Binding assays used specific radioligands (tritiated, iodinated) with non-radioactive competitive displacement ligands in agonist or antagonist protocols (as indicated) and various reference compounds and inhibitors to titrate specific binding to receptors and transporters. Most enzyme assays (CYPs, kinases, phosphatases, proteases, HDACs) used recombinant protein and specific substrates (fluorescence mostly, some colorimetric and radioactive) and inhibitors, followed by a biochemical separation of substrate and product. All assays for the biochemical HTS were initially run in duplicate at a single concentration (10 uM for CYP450 assays and 25 uM for all others). Assay-chemical combinations meeting a pre-defined threshold (e.g., 30% inhibition and other criteria defined below) were then run in singleton concentration-response format with maximum concentration of 20 uM for CYPs and 50 uM for all others. Each assay was run with positive and negative controls, and concurrent controls on every plate. The follow-up (secondary) screen tested active chemical-pairs in concentration series, as well as a few additional assays not tested in the primary screen, some selected negative inactives, and several cases re-run in the concentration series for confirmatory purposes.
`CC(O)CCO` (stereo unspecified) was tested, and the outcome was “inactive”. For `CCNS(=O)(=O)C(F)(F)C(F)(F)C(F)(F)C(F)(F)C(F)(F)C(F)(F)C(F)(F)C(F)(F)F`, the outcome was “inactive”. With `Nc1ccc(Cc2ccc(N)cc2)cc1` the outcome was “inactive”. In the case of `CCOC(=O)[C@]1(c2ccccc2)Oc2ccccc2[C@@H]1N`, the outcome is reported as “inactive”. For `CCN(CC)N=O`, the outcome was “inactive”. With `Nc1ccc(N=Nc2ccccc2)cc1` the outcome was “inactive”. With `CN(C)[C@@H]1C(=O)C(C(N)=O)=C(O)[C@@]2(O)C(=O)C3=C(O)c4c(O)cccc4[C@@](C)(O)[C@H]3C[C@@H]12` the AC50 was 25 µM (active). With `O=C(Oc1ccc(Br)cc1)N1CCN2CCC1CC2` the outcome was “inactive”. For `CN(C)c1ccc(C(=O)c2ccc(N(C)C)cc2)cc1`, the outcome was “inactive”. `O=[N+]([O-])C(Br)(CO)CO` was tested, and the outcome was “inactive”. In the case of `Clc1ccccc1Cl`, the outcome is reported as “inactive”. `Cc1ccc([N+](=O)[O-])cc1` was tested, and the outcome was “inactive”. For `Cc1cccc(N)c1N`, the AC50 was 27.9 µM (active). With `OCCCl` the outcome was “inactive”. `CN(C)c1ccccc1` was tested, and the outcome was “inactive”. `CCN(CC)CCO` was tested, and the outcome was “inactive”.
